Experimental data as given in PubChem BioAssay (NCATS).
Results filed as inconclusive are left out. Calls of active or inactive are those of the source. Calls follow the shape of the dose curve; as a rule, active = well fitted curve in the direction sought with a large enough effect; inconclusive = small, poorly fitted or top-dose-only effect, or another doubt; inactive = no such curve, though single readings can be large; an effect the other way counts as inactive or inconclusive. Where a SMILES comes first, the peptide text is derived from it.

Tests used:
[1] = molecular target: Calcium and integrin-binding protein 1 (Homo sapiens) (UniProt Q99828); assay: Primary qHTS for Identification of Calcium Integrin Binding Protein 1 (CIB1) Competitor (AID 1508620); conditions: CIB1-GST / FITC-alphaIIb peptide fluorescence polarization; series mostly up to 57.7 µM;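 also: GST tagged CIB1 binding a fluorescein labelled alphaIIb integrin peptide tracer; top concentration of the series differs between compounds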
In short: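 Fluorescence polarization competition: GST-tagged CIB1 (1 uM final) preincubated with compound 15 min at room temperature, then FITC-labelled alphaIIb peptide (100 nM final) added. After 15 min at room temperature, polarization read at Ex 480/Em 540.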

[2] = Primary qHTS for inhibitors of nuclear receptor binding SET domain protein 2 (NSD2) in an isogenic RCH-ACV NSD2 p.E1099K mutant (9B) (AID 1645876); conditions: RCH-ACV NSD2 E1099K (9B) viability, CellTiter-Glo, 72 h; series mostly up to 44.9 µM; also: nearly all actives have a fitted effect of over 70% in size
[3] = Primary qHTS for inhibitors of nuclear receptor binding SET domain protein 2 (NSD2) in an RCH-ACV wild type WT cells (2C) (AID 1645877); conditions: RCH-ACV (leukaemia line) NSD2 WT (2C) viability, CellTiter-Glo, 72 h; series mostly up to 44.9 µM; also: nearly all actives have a fitted effect of over 70% in size
% is scaled to controls: 0 for no effect and ±100 for the full control effect.

Chain of Calcium and integrin-binding protein 1 (Homo sapiens) (Q99828 whole entry, looked up): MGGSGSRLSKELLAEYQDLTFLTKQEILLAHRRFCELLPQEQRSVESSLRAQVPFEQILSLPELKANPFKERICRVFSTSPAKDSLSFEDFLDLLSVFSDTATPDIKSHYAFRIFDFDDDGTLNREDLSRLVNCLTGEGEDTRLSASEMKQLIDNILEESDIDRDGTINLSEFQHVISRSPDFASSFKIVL

CCC(C)C(C(=O)O)N1Cc2c(OCC=C(C)C)c(C)c(OC)c(C(=O)O)c2C1=O (centres undefined)
inactive: Potency [1] | Potency [2] | Potency [3]

COc1cc([C@@H](O[C@@H]2O[C@H](CO)[C@@H](O)[C@H](O)[C@H]2O)[C@@H]2CO[C@H](c3ccc(O)c(OC)c3)[C@H]2CO)ccc1O
inactive: Potency [1] | Potency [2] | Potency [3]

COc1cc(C2OCC3(O)C(c4ccc(O[C@@H]5O[C@H](CO)[C@@H](O)[C@H](O)[C@H]5O)c(OC)c4)OCC23O)ccc1O (some centres undefined)
inactive: Potency [1] | Potency [2] | Potency [3]

CC1=CCC[C@@H]2[C@](CCc3ccoc3)(C(=O)O)[C@H](C)CC[C@@]12C
inactive: Potency [1] | Potency [2] | Potency [3]

CC(C)=C1C[C@@]2(C)C(=CC1=O)CC[C@@H](O)[C@@H]2C
inactive: Potency [1] | Potency [2] | Potency [3]

C[C@@H]1CC[C@]2(C(=O)O[C@@H]3O[C@H](CO[C@@H]4O[C@H](CO)[C@@H](O[C@@H]5O[C@@H](C)[C@H](O)[C@@H](O)[C@H]5O)[C@H](O)[C@H]4O)[C@@H](O)[C@H](O)[C@H]3O)CC[C@]3(C)C(=CCC4[C@@]5(C)C[C@@H](O)[C@H](O)[C@@](C)(CO)C5CC[C@]43C)C2[C@H]1C (some centres undefined)
inactive: Potency [1] | outcome [2] inactive [at 9.23 µM] | outcome [3] inactive [at 9.23 µM]

CC/C=C/C(O)C(O)C1=C(C)C(=O)C2(O1)C(=O)NC(OC)(C(=O)c1ccccc1)C2O (centres undefined)
inactive: Potency [1] | Potency [2] | Potency [3]

OC[C@@]1(O)CO[C@@H](OC[C@H]2O[C@@H](OCc3ccccc3)[C@H](O)[C@@H](O)[C@@H]2O)[C@@H]1O
inactive: Potency [1] | Potency [2] | Potency [3]

C=CC1(C)C=C2CC[C@H]3[C@@](C)(C(=O)O)CCC[C@]3(C)C2CC1 (some centres undefined)
inactive: Potency [1] | Potency [2] | Potency [3]

COc1c(-c2ccc(O)cc2)cc(OC)c2c1oc1cc(O)c(OC3OC(CO)C(O)C3O)cc12 (centres undefined)
inactive: Potency [1] | Potency [2] | Potency [3]

COc1cc(C2CC(=O)Nc3c2cc(Br)c2ccccc32)cc(OC)c1OC (centres undefined)
inactive: Potency [1] | Potency [2] | Potency [3]

C=C(C)C(O)COc1ccc(CC(=O)O)cc1 (centres undefined)
inactive: Potency [1] | Potency [2] | Potency [3]

COc1cc([C@H]2OC[C@](O)(Cc3ccc(O[C@@H]4O[C@H](CO)[C@@H](O)[C@H](O)[C@H]4O)c(OC)c3)[C@@H]2CO)ccc1O
inactive: Potency [1] | Potency [2] | Potency [3]

CC1(C)COC(=O)[C@@H]1O[C@@H]1O[C@H](CO)[C@@H](O)[C@H](O)[C@H]1O
inactive: Potency [1] | Potency [2] | Potency [3]

C/C=C/C=C/C=C/C(=O)N(C)C(C(=O)NC(C)C(=O)N1CCCC1C(N)=O)C(C)C (centres undefined)
inactive: Potency [1] | Potency [2] | Potency [3]

CC(C)=CCC[C@](C)(O[C@@H]1O[C@H](CO)[C@@H](O)[C@H](O)[C@H]1O)[C@H]1CC[C@]2(C)[C@@H]1[C@H](O)CC1[C@@]3(C)CC[C@H](O)C(C)(C)C3[C@@H](O[C@@H]3O[C@H](CO)[C@@H](O)[C@H](O)[C@H]3O[C@@H]3O[C@@H](C)[C@H](O)[C@@H](O)[C@H]3O)C[C@]12C (some centres undefined)
inactive: Potency [1] | activity change, negative = viability loss [2] -2.5% [at 9.23 µM] | activity change, negative = cell killing [3] -9.19% [at 9.23 µM]

CC(C)c1ccc2c(c1)C(=O)CC1C(C)(C(=O)O)CCCC21C (centres undefined)
inactive: Potency [1] | Potency [2] | Potency [3]

CC1(C)CC[C@]2(C(=O)O[C@@H]3O[C@H](CO)[C@@H](O)[C@H](O)[C@H]3O)CC[C@]3(C)C(=CCC4[C@@]5(C)CC[C@H](O[C@@H]6O[C@H](C(=O)O)[C@@H](O)[C@H](O)[C@H]6OC6OC(CO)C(O)C(O)C6O)C(C)(C)C5CC[C@]43C)[C@@H]2C1 (some centres undefined)
inactive: Potency [1] | activity change, negative = viability loss [2] 0.32% [at 9.23 µM] | activity change, negative = cell killing [3] -5.08% [at 9.23 µM]

C[C@@H]1O[C@@H](O[C@@H]2[C@@H](O)[C@H](O[C@H]3[C@H](O[C@H]4CC[C@@]5(C)C(CC[C@]6(C)C5CC=C5[C@@H]7CC(C)(C)CC[C@]7(C(=O)O[C@@H]7O[C@H](CO)[C@@H](O)[C@H](O)[C@H]7O)CC[C@]56C)C4(C)C)O[C@H](C(=O)O)[C@@H](O)[C@@H]3O)OC[C@H]2O)[C@H](O)[C@H](O)[C@H]1O (some centres undefined)
inactive: Potency [1] | activity change, negative = viability loss [2] 2.27% [at 9.23 µM] | activity change, negative = cell killing [3] -1.93% [at 9.23 µM]

CC(=O)OC1CC(C(C)(C)O)OC2CCC3(C)OC4=C(C(=O)C=C5C(C)C(OC(C)=O)C6(C)C(C)OC546)C(O)C3C12C (centres undefined)
inactive: Potency [1] | Potency [2] | Potency [3]

C[C@@H]1[C@H]2[C@H](O[C@@H]3O[C@H](CO)[C@@H](O)[C@H](O)[C@H]3O)OC=C(C(=O)O)[C@H]2C[C@@H]1OC(=O)/C=C/c1ccc(O)cc1
inactive: Potency [1] | Potency [2] | Potency [3]

CC1=CC2=C(C)C(=O)C(C)(O)C(O)C2CO1 (centres undefined)
inactive: Potency [1] | Potency [2] | Potency [3]

C=C1CCC2[C@](C)(CO)CCC[C@@]2(C)[C@@H]1CCC1=CCOC1=O (some centres undefined)
inactive: Potency [1] | Potency [2] | Potency [3]

C/C(=C\C1CCC(C)C2CCC3(C)OC123)C(=O)O (centres undefined)
inactive: Potency [1] | Potency [2] | Potency [3]

COC(=O)C[C@@H]1C(C(=O)O)=CO[C@@H](O[C@@H]2O[C@H](CO)[C@@H](O)[C@H](O)[C@H]2O)/C1=C\COC(=O)/C=C/c1ccc(O)c(OC)c1
inactive: Potency [1] | Potency [2] | Potency [3]

CC(=O)O[C@H]1[C@H](O[C@H]2CC[C@]34C[C@]35CC[C@]3(C)[C@@H]([C@@]6(C)CC[C@@H](C(C)(C)O)O6)[C@@H](O)C[C@@]3(C)[C@@H]5C[C@H](O[C@@H]3O[C@H](CO)[C@@H](O)[C@H](O)[C@H]3O)[C@H]4C2(C)C)OC[C@@H](OC(C)=O)[C@@H]1O
inactive: Potency [1] | Potency [2] | Potency [3]

O=C(/C=C/c1ccc(O)c(O)c1)O[C@@H]1[C@@H](O)[C@H](OC2CCCCC2O)O[C@H](CO)[C@H]1O (some centres undefined)
inactive: Potency [1] | Potency [2] | Potency [3]

C/C=C/C=C/C=C/C(=O)OC1C=C2C(O)OC(=O)[C@]2(O)[C@@]2(C)CCCC(C)(C)[C@H]12 (some centres undefined)
inactive: Potency [1] | Potency [2] | Potency [3]

C[C@@H]1O[C@@H](OC(=O)Cc2ccccc2)[C@H](O)[C@H](O)[C@H]1O
inactive: Potency [1] | Potency [2] | Potency [3]

C/C=C/C=C/C(O)=C1/C(=O)[C@]2(C)C(=O)[C@@](C)(O)[C@H]1[C@H]([C@@]1(C)OC(=O)C(C)=C1O)[C@H]2C(=O)CC/C=C/C
inactive: Potency [1] | Potency [2] | Potency [3]

CC(O)CCc1ccc(O[C@@H]2O[C@H](CO)[C@@H](O)[C@H](O)[C@H]2O)cc1 (some centres undefined)
inactive: Potency [1] | Potency [2] | Potency [3]

C[C@@H]1O[C@@H](OC2C(O[C@H]3[C@H](O[C@H]4CC[C@@]5(C)C(CC[C@]6(C)C5CC=C5C7CC(C)(C)CC(O)[C@]7(C)CC[C@]56C)C4(C)C)O[C@H](C(=O)O)[C@@H](O)[C@@H]3O)OC(CO)C(O)C2O)[C@H](O)[C@H](O)[C@H]1O (some centres undefined)
inactive: Potency [1] | activity change, negative = viability loss [2] 3.07% [at 9.23 µM] | outcome [3] inactive [at 9.23 µM]

CC(=O)OC1C(O)/C(C)=C\C2C(OC(=O)c3ccccc3)C(C)CC2(OC(C)=O)C(OC(C)=O)C(C)/C=C/C(C)(C)C1OC(C)=O (centres undefined)
inactive: Potency [1] | Potency [2] | Potency [3]

CC1(C)CC[C@]2(C(=O)O[C@@H]3O[C@H](CO)[C@@H](O)[C@H](O)[C@H]3O)CC[C@]3(C)C(=CCC4[C@@]5(C)C[C@H](O)[C@H](O[C@@H]6OC[C@@H](O)[C@H](O)[C@H]6O)[C@@](C)(CO)C5CC[C@]43C)C2C1 (some centres undefined)
inactive: Potency [1] | activity change, negative = viability loss [2] 1.45% [at 9.23 µM] | activity change, negative = cell killing [3] 2.07% [at 9.23 µM]

CC1=CC(=O)CC(C)(C)C1/C=C/C(C)OC1OC(COC2OCC(O)C(O)C2O)C(O)C(O)C1O (centres undefined)
inactive: Potency [1] | Potency [2] | Potency [3]

C=C1[C@H](OC(C)=O)[C@H]2[C@@H](OC(=O)c3ccccc3)[C@@H](C)C[C@]2(O)[C@@H](OC(C)=O)[C@H](C)/C=C/C(C)(C)C(=O)[C@H](OC(C)=O)[C@H]1OC(C)=O
inactive: Potency [1] | Potency [2] | Potency [3]

CC1(C)C2CC[C@]3(C)C(C(=O)C=C4[C@H]5C[C@@](C)(C(=O)O)CC[C@]5(C)CC[C@]43C)[C@@]2(C)CC[C@@H]1O (some centres undefined)
inactive: Potency [1] | Potency [2] | Potency [3]

C=C(COC(=O)C(C)C)C1Oc2cc(C(C)=O)ccc2C1OC(=O)C(C)C (centres undefined)
inactive: Potency [1] | Potency [2] | Potency [3]

C[C@@H]1O[C@@H](O[C@H]2[C@H](OC(=O)[C@]34CCC(C)(C)C[C@H]3C3=CCC5[C@@]6(C)C[C@@H](O)[C@@H](O)[C@@](C)(CO)C6[C@H](O)C[C@@]5(C)[C@]3(C)CC4)OC[C@H](O)[C@@H]2O)[C@H](O)[C@H](O)[C@H]1O[C@@H]1OC[C@@H](O)[C@H](O[C@H]2O[C@H](C)[C@@H](O)[C@H](O)[C@@H]2O)[C@H]1O (some centres undefined)
inactive: Potency [1] | activity change, negative = viability loss [2] -2.76% [at 9.23 µM] | activity change, negative = cell killing [3] -1.27% [at 9.23 µM]

COc1cc(/C=C/C(=O)O)ccc1O[C@@H]1O[C@H](CO)[C@@H](O)[C@H](O)[C@H]1O[C@@H]1OC[C@](O)(CO)[C@H]1O
inactive: Potency [1] | Potency [2] | Potency [3]

CCc1cc(CC[C@]2(C3CCCC3)CC(O)=C(Cc3nc4nc(C)cc(C)n4n3)C(=O)O2)cc(CC)n1
inactive: Potency [1] | Potency [2] | Potency [3]

CSCC[C@H](NC(=O)[C@H](CO)NC(=O)[C@H](CCC(=O)O)NC(C)=O)C(=O)N[C@H](C=O)CC(=O)O (Ac-ESMD-aldehyde)
inactive: Potency [1] | activity change, negative = viability loss [2] -10.4% [at 9.23 µM] | activity change, negative = cell killing [3] -15.7% [at 9.23 µM]

COC(=O)C1=CO[C@@H](O[C@@H]2O[C@H](CO)[C@@H](O)[C@H](O)[C@H]2O)[C@@H]2[C@@H](C(=O)O)CC[C@H]12
inactive: Potency [1] | Potency [2] | Potency [3]
